The structures appear in SMILES notation. Calls of active or inactive are those of the source. How the source made its calls: active means hit-call score of the fitted dose curve at least 0.9, where 1 is the maximum; inactive means score below 0.9.

Read-out in this experiment: Interleukin 17F (IL17F), IL17F (gene 112744)
Description: BSK_BT_xIL17F: BioMAP Diversity Plus: BT Assay for Interleukin 17F (IL17F) Biomarker Activity (AID 2284243). The following applies: primary human B cells with PBMC. How it is done:
BSK_BT is a cell-based, multiplexed-readout assay that uses B cell and peripheral blood mononuclear cells, a human vascular primary cell co-culture, with measurements taken at 24 hours after chemical dosing in a microplate: 96-well plate.BSK_BT_xIL17F is an assay component measured in the BSK_BT assay. It measures secreted IL-17F related to regulation of gene expression using LumineX xMAP technology.Data from the assay component BSK_BT_xIL17F was analyzed at the endpoint, BSK_BT_xIL17F, in the positive analysis fitting direction relative to DMSO as the negative control and baseline of activity. Using a type of cytokine quantitation reporter, gain or loss-of-signal activity can be used to understand protein changes. To generalize the intended target to other relatable targets, this assay endpoint is annotated to the 'cytokine' intended target family, where the subfamily is 'interleukins'.
The levels of cell surface (or secreted, indicated by the prefix "s") biomarker endpoints were measured by ELISA. Overt cytotoxicity to cells in confluent adherent cultures (all systems other than the BT system) was assessed by measuring total protein levels using sulforhodamine B (SRB) staining in parallel cultures at the time of biomarker measurements, indicated as SRB endpoints. For proliferation assays for adherent cell types, individual cell types are cultured at sub-confluence and relative cell numbers quantified by SRB staining at time points optimized for each system (48 h: 3C and CASM3C systems; 72 h: BT and HDF3CGF systems; 96 h: SAg system). SRB was performed by staining cells with 0.1% SRB after fixation with 10% TCA and reading wells at 560 nm.Viability and proliferation of PBMC (T cells) was quantified by Alamar Blue reduction for the SAg and BT systems. For PBMC viability (referred to as PBMC Cytotoxicity within the assay endpoint names), cells were plated (75,000/well in a 96-well plate) and then chemical samples added for 1 h before addition of activators, SEB and TSST-1 (20 ng/mL final concentration each). Cells were incubated for 90 h. Then, Alamar Blue (20 uL/well) (Invitrogen, Cat DAL1100) was added for 6 h, and the plates were read with a fluorescence microplate reader at 546/580 nm (excitation/emission). For PBMC proliferation, cells were plated and activated as above but incubated for only 16 h prior to addition of Alamar Blue. Plates were read after 6 h.
In the case of `CC1OC1C1CCC2(C)OC2C1` (configuration not stated), the outcome was inactive. Regarding `N#[N+]c1ccc2c(S(=O)(=O)[O-])cccc2c1O`, the outcome was inactive. In the case of `O=Nc1ccc(O)cc1`, the result was inactive. The same measure, in the same setting: as for `COc1ccc2nc(N)sc2c1`, the entry is “inactive”; as for `CCCCNc1ccc(NCCCC)c2c1C(=O)c1ccccc1C2=O`, “inactive”. Take `O=c1c2ccccc2oc2ccccc12`: the AC50 was 3.97 µM (active). As for `S=C(NC1CCCCC1)NC1CCCCC1`, the result was inactive. On the same count and under the same terms, as for `CC(C)C(=O)C(C)C`, the entry is “inactive”; as for `CCOc1nc(F)cc2nc(S(=O)(=O)Nc3c(Cl)cccc3C(=O)OC)nn12`, “inactive”; as for `CCCCC(CC)COC(=O)c1ccccc1O` (configuration not stated), “inactive”. For the compound `CCCCCCCCc1ccc(Nc2ccc(CCCCCCCC)cc2)cc1`, the outcome was inactive. As to `O=C(Cl)c1cc(C(=O)Cl)cc(C(=O)Cl)c1`, the AC50 is 29.5 µM (active). In the case of `C=CCOCC(O)CCl` (configuration not stated), the outcome was inactive. With `C=CCOc1c(Br)cc(Br)cc1Br`, the concentration at half-maximal activity (AC50) is 26.8 µM (active). On to `C#CC1(O)CC[C@H]2[C@@H]3CCC4=CCCC[C@@H]4[C@H]3CC[C@@]21C` (some centres not stated), for which the AC50 was 28.6 µM (active).

On to `C/C=C\C/C=C/CCCCCCCCOC(C)=O`, for which the AC50 was 25.5 µM (active).

Consider `CCCCC/C=C\C/C=C\CCCCCCCC(=O)OC`, for which the AC50 was 25.2 µM (active). For the compound `c1ccc2c(c1)ccc1cc3c(ccc4ccccc43)cc12`, the result was inactive.

As for `CCCCCCCCCCCCCCCC[N+](C)(C)CC`, the concentration at half-maximal activity (AC50) is 2.28 µM (active).

Turning to `C=CC(=O)OCC(Br)CBr` (configuration not stated), the AC50 was 15.4 µM (active). Take `c1ccc2c(c1)ccc1ncccc12`: the AC50 is 20 µM (active). Consider `O=C(Nc1ccccc1SSc1ccccc1NC(=O)c1ccccc1)c1ccccc1`, for which the concentration at half-maximal activity (AC50) was 9.15 µM (active). `COCc1c(C(C)C)nc(C(C)C)c(/C=C/[C@@H](O)C[C@@H](O)CC(=O)O)c1-c1ccc(F)cc1`: the AC50 is 0.57 µM (active).

As for `CC(C)(c1cc(Br)c(OCCO)c(Br)c1)c1cc(Br)c(OCCO)c(Br)c1`, the AC50 is 23.8 µM (active).

Take `CCO[Si](CCCN=C=O)(OCC)OCC`: the result was inactive. As for `c1ccc(-c2ccccn2)nc1`, the AC50 is 27.6 µM (active).

For `C=CC=CC=CCCCCC`, the AC50 was 7.28 µM (active).

The AC50 is the midpoint of the concentration-response curve, whichever way the signal moves.

Values taken from PubChem BioAssay (EPA / NIEHS).
